Assay results reported in PubChem BioAssay.
Records with an inconclusive call do not appear. Active and inactive are the calls of the source.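 The calls were made as follows, unless noted: active = inhibition above 54%, about 3 SD of non-fluorescent compounds; inactive = the rest.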

Columns and labels:
[1] = yeast TOR pathway RPL19A-GFP modulators, primary screen, cell-based, S. cerevisiae, multiplex flow cytometry (AID 1862; in the data active = percent of DMSO control GFP below about 86%;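 also: lower values mimic rapamycin by blocking the RPL19A rise seen in DMSO cells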); settings: S. cerevisiae RPL19A-GFP strain, flow cytometry fluorescence, 3 h; at 10 µM; stronger effect = lower value
[2] = modulators of MEP2-GFP levels in yeast, primary screen, S. cerevisiae, multiplex flow cytometry (AID 1867;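 active = GFP response, as percent of the DMSO control, above the screen-wide mean plus 3 SD, about 139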;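 also: median GFP channel fluorescence of barcode-gated MEP2-GFP cells measured by flow cytometry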); settings: S. cerevisiae MEP2-GFP strain, 3 h, at 10 µM, stronger effect = higher value, 100% means same as DMSO wells
[3] = modulators of CIT2-GFP expression in yeast, primary screen, S. cerevisiae, GFP fusion, multiplex flow cytometry (AID 1870;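 active = percent response above a set limit, the screen-wide mean plus 3 SD, cut at about 130% in these data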;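 also: barcoded CIT2-GFP strain pooled with four other GFP strains with rapamycin as positive control; median GFP fluorescence per well over plate mean of DMSO wells so 100% = DMSO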); settings: 3 h, at 10 µM, stronger effect = higher value
[4] = modulators of LAP4-GFP expression in yeast, primary screen, S. cerevisiae, multiplex flow cytometry (AID 1873;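 active = GFP signal, as percent of the solvent control, above the screen mean plus 3 SD, about 149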); settings: 3 h, at 10 µM, stronger effect = higher value
[5] = modulators of AGP1-GFP expression in yeast TOR pathway, primary screen, cell-based, multiplex flow cytometry, S. cerevisiae (AID 1887;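 active = GFP signal above the screen-wide mean plus 3 SD, that is over about 124.5% of the solvent control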;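 also: AGP1-GFP fusion strain of S. cerevisiae within a five-strain barcoded multiplex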); settings: 3 h, at 10 µM, stronger effect = higher value
[6] = inhibitors of CD8+ T cell-vesicle binding, pilot screen, LFA-1/ICAM-1 modulator project, MLPCN validation set, flow cytometry (AID 2523;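 active = response below a set limit, under 55% cells CD8-positive and vesicle-bound, and CD8 cells' 90th-percentile brightness under 279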;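 as to vesicle binding response: mean PE anti-B7-1 fluorescence of CD8+ cells relative to row control; 100% = QL9-loaded vesicles with DMSO vehicle in the same plate row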); settings: 2C mouse CD8+ T cells, at 7 µM, stronger effect = lower value; double positive events: measured here: CD8+/vesicle+ event percentage
[7] = target: Integrin beta-1 (Homo sapiens) + Integrin alpha-4 (Homo sapiens) (UniProt P13612+P05556); assay: inhibition of HUTS-21 binding to VLA-4, pilot screen, VLA-4 allosteric modulator project, U937 cells, HUTS-21 mAb, flow cytometry, validation set (AID 2674;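 active = inhibition above 50%, about 3 SD of the validation set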;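 also: antibody binding induced by the VLA-4 ligand LDV present at three times its Kd; 0% = LDV ligand with antibody and no compound and 100% = antibody without LDV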); settings: HUTS-21 LIBS mAb binding, at 6.7 µM, stronger effect = higher value, binding induced by LDV ligand
Sequence of Integrin beta-1 (Homo sapiens) + Integrin alpha-4 (Homo sapiens) (P05556 whole entry, looked up): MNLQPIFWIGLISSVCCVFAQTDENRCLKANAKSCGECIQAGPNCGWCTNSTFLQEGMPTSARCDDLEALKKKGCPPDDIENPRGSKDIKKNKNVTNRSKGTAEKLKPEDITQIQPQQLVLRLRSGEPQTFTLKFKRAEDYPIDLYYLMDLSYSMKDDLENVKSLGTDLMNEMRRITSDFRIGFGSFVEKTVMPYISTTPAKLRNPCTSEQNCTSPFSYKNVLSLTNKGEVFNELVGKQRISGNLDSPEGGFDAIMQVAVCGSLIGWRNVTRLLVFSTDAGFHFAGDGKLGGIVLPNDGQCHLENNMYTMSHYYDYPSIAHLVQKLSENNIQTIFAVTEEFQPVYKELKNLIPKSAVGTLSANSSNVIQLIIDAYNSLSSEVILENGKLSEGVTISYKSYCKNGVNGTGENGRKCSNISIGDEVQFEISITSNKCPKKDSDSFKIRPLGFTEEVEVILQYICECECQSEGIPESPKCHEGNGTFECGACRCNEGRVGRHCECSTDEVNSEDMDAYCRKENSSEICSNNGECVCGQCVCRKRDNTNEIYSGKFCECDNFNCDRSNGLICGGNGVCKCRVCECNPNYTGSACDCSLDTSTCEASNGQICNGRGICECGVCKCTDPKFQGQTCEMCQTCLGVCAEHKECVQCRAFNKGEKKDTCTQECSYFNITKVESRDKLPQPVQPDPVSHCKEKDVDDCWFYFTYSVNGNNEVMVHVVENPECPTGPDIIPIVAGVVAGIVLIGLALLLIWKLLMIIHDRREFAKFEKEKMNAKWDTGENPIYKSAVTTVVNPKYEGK
Sequence of Integrin beta-1 (Homo sapiens) + Integrin alpha-4 (Homo sapiens) (P13612 whole entry, looked up): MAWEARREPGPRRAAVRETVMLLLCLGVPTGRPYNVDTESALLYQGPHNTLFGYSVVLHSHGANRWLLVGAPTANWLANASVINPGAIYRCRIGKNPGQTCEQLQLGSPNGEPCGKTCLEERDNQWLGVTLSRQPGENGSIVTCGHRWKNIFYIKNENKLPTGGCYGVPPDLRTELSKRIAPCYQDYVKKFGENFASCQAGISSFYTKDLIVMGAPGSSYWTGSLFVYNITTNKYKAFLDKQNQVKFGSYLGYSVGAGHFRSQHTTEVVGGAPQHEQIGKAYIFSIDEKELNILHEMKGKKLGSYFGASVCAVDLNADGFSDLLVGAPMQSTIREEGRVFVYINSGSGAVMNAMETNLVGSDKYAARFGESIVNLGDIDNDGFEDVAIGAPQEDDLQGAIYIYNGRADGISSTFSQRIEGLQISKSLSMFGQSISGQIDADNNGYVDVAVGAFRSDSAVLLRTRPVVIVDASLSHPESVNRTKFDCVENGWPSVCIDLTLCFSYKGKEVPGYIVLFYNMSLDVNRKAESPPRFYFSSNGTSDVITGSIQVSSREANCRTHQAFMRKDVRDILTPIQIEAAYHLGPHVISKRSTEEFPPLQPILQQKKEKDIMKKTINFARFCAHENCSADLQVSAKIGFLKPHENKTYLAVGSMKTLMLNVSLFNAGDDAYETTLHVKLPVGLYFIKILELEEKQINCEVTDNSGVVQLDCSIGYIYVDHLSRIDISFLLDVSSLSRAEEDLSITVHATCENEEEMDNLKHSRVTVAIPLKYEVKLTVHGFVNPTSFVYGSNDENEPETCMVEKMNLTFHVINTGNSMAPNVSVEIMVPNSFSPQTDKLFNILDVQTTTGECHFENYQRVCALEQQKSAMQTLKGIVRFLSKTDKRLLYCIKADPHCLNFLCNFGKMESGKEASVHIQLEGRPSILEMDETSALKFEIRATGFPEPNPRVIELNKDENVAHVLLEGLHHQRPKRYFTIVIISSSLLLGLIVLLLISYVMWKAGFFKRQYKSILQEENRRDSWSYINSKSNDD

[8] = superoxide lowering in aged yeast cells, pilot screen, validation compound set (AID 2706;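 active = superoxide response below 65% of plate, a cut near 3 SD across the whole screen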;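 also: yeast exposed to compound for one week at 30 degrees C before staining; 100% = mean of all compound wells on the same plate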); settings: S. cerevisiae aging, superoxide DHE fluorescence; at 10 µM, stronger effect = lower value
[9] = target: Beta-adrenergic receptor kinase 1 (Homo sapiens) (UniProt P25098); assay: GRK2 binders displacing RNA aptamer, biochemical, validation, human GRK2, bead flow cytometry (AID 488806;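 active = aptamer binding inhibition above 30%, about 3 SD of noise from non-fluorescent compounds; inactive = inhibition at or below 30%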); settings: bead-bound GRK2, FAM-aptamer displacement, at 10 µM, stronger effect = higher value
Sequence of Beta-adrenergic receptor kinase 1 (Homo sapiens) (P25098 whole entry, looked up, the tested form may be a part): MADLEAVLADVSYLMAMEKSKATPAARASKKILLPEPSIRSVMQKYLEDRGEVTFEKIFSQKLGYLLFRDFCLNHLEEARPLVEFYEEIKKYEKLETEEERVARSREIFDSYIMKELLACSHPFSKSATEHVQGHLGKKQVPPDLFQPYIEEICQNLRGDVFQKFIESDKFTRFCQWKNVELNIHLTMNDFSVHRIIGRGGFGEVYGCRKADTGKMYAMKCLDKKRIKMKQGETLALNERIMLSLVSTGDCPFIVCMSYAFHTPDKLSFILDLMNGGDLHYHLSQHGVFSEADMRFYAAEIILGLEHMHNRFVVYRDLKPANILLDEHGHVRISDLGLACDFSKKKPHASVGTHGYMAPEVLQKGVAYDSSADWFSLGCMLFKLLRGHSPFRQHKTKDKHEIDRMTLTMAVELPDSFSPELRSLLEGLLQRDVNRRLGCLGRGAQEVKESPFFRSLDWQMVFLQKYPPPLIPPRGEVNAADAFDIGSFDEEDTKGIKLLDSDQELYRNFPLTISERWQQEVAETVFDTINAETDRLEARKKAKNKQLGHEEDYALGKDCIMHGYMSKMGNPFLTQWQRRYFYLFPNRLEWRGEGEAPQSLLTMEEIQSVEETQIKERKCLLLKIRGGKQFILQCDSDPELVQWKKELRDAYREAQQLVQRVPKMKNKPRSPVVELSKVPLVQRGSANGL

[10] = target: AP-2 complex subunit beta (Homo sapiens) (UniProt P63010); assay: inhibitors of arrestin peptide binding to AP2, pilot screen, biochemical, validation set, GST-AP2 beads, flow cytometry (AID 504541); settings: FITC arrestin peptide, at 10 µM, stronger effect = higher value, AP2 beta2 appendage fragment, R879A mutant;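 also: AP2 carries R879A mutation and is captured from E. coli lysate; bead-bound FITC arrestin peptide fluorescence measuring arrestin peptide binding to AP2; 0% = DMSO wells and 100% = excess unlabeled arrestin peptide control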
Sequence of AP-2 complex subunit beta (Homo sapiens) (P63010 whole entry, looked up, the tested form may be a part, one chain of several): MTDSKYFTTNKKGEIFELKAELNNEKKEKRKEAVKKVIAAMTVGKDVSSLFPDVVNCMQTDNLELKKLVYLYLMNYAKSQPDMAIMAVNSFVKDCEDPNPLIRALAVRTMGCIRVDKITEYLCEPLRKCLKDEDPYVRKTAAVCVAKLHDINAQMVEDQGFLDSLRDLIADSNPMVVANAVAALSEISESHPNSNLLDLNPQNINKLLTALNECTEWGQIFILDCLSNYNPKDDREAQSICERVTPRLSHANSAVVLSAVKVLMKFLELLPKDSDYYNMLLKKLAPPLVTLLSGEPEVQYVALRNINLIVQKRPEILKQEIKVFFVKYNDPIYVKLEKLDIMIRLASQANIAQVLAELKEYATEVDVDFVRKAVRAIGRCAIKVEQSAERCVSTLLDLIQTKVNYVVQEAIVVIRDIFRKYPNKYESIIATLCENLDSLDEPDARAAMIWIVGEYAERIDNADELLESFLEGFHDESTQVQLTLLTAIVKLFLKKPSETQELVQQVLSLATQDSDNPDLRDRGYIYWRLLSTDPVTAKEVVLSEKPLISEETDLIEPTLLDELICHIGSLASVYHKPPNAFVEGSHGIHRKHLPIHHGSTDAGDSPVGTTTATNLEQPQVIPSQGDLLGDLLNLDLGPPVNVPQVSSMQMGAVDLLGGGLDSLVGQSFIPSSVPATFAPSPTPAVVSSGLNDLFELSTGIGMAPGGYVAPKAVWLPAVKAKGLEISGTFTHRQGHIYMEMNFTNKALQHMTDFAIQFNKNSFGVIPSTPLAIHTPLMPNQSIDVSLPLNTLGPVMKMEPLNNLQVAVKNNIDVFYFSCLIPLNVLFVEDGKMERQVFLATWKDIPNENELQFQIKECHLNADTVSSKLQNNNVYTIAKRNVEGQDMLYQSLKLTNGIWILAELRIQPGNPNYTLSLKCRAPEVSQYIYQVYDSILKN

[11] = yeast V-ATPase proton transport modulators, S. cerevisiae, pHLuorin, HTS validation (AID 504600; in the data active = response above about 15%;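 also: plate controls were DMSO for no effect and reference compound for full effect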); settings: S. cerevisiae pHLuorin cytosolic pH, at 10 µM, stronger effect = higher value
[12] = test system: anti-desmoglein-3 scFv antibody binding to human DSG3; assay: inhibitors of anti-DSG3 scFv binding to DSG3, pilot screen, biochemical, validation compound set, bead-based, flow cytometry (AID 588368;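 active = binding below the plate cutoff, the plate median minus 3 SD, with a reading above zero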;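 also: signal is the median channel fluorescence of bead-bound GFP antibody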); settings: Protein G beads, DSG3-Fc, scFv-GFP binding, at 10 µM, stronger effect = lower value
[13] = inhibitors of fungal efflux pumps CDR1, CDR2, MDR1, pilot screen, validation compound set, multiplex, phenotypic (AID 588506;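 active = efflux inhibition above 0.42, the validation set average plus 4 SD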;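 also: Nile Red retained in cells so higher fluorescence means more efflux inhibition; 0 = negative control wells and 1 = enniatin B 25 µM full block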); settings: S. cerevisiae pump-expressing triplex, Nile Red efflux flow cytometry; at 10 µM; stronger effect = higher value; the pumps come from Candida albicans
[14] = target: ATP-binding cassette sub-family B member 6 (Homo sapiens) (UniProt Q9NP58); assay: ABCB6 transporter inhibitors, pilot screen, K562-ABCB6 cells, flow cytometry, validation set (AID 588550;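 active = inhibition above the screen-wide mean plus 3 SD, about 51%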;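 also: 0% = DMSO wells and 100% = benzethonium chloride 70 µM positive control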); settings: K562-ABCB6 porphyrin accumulation, 1 h, at 10 µM, stronger effect = higher value
Sequence of ATP-binding cassette sub-family B member 6 (Homo sapiens) (Q9NP58 whole entry, looked up): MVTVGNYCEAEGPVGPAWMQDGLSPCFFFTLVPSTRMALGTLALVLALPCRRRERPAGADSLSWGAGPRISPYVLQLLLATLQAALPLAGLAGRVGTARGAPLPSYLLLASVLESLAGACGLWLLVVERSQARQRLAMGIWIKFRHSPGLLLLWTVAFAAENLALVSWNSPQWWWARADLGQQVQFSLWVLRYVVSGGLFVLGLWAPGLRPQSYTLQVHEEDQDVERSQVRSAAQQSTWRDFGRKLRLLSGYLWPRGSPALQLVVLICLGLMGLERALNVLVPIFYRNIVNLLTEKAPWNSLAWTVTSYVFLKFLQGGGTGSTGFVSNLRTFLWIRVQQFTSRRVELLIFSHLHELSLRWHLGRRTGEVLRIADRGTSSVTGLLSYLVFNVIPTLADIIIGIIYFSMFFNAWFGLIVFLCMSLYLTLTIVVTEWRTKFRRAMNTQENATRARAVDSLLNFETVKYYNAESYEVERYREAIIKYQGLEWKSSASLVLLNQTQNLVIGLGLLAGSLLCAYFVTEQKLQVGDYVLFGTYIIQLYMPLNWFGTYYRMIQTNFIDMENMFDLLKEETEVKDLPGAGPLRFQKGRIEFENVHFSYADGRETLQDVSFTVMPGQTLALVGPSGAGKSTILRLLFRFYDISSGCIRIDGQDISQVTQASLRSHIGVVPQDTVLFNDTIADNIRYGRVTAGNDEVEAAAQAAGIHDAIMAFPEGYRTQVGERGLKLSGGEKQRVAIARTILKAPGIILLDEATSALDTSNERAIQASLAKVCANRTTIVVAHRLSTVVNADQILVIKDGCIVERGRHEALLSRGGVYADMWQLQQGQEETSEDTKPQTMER

[15] = promoters of myeloid differentiation in arrested cells, primary screen, cell-based, GFP/MAC1 double positive, flow cytometry, validation set (AID 588685;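 active = differentiation response of at least 50%, scaled between solvent and reference control, from cells with both markers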;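 also: compound exposure lasts four days before antibody staining and flow analysis; 0% = DMSO wells and 100% = 5 µM fulvestrant positive control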); settings: ER-HoxA9 marrow cells, stronger effect = higher value, normalized: vehicle 0, fulvestrant 100

COc1cc2c(cc1OC)C(c1cc(OC)c(OC)c(OC)c1)NCC2 (stereo not given)
inactive: percent of DMSO control GFP [1] 101% | GFP response vs DMSO [2] 103% | percent response of DMSO control [3] 108% | GFP response vs DMSO [4] 90.3% | GFP response, % of DMSO [5] 102% | vesicle binding response [6] 148% | inhibition [7] -0.24% | superoxide response (% of plate) [8] 102% | aptamer binding inhibition [9] 2% | inhibition [10] -5.98% | response [11] -3.82% | binding (% of control) [12] 96% | efflux inhibition (fraction of control) [13] -0.01 | inhibition [14] 7% | differentiation response [15] -14.7%
59.3%: double positive events [6]

CCS(=O)(=O)CCn1c([N+](=O)[O-])cnc1C
47.3%: double positive events [6]
inactive: percent of DMSO control GFP [1] 96.4% | GFP response vs DMSO [2] 106% | percent response of DMSO control [3] 95.9% | GFP response vs DMSO [4] 94.3% | GFP response, % of DMSO [5] 97.8% | vesicle binding response [6] 136% | inhibition [7] 12.8% | superoxide response (% of plate) [8] 108% | aptamer binding inhibition [9] 8% | inhibition [10] -4.86% | response [11] 5.33% | binding (% of control) [12] 99.1% | efflux inhibition (fraction of control) [13] 0.18 | inhibition [14] 4% | differentiation response [15] -5.05%

CC1(C)OC2OC(C(=O)N/N=C/c3ccccc3F)C3OC(C)(C)OC3C2O1 (stereo not given)
53.1%: double positive events [6]
inactive: percent of DMSO control GFP [1] 100% | GFP response vs DMSO [2] 106% | percent response of DMSO control [3] 97.9% | GFP response vs DMSO [4] 101% | GFP response, % of DMSO [5] 101% | vesicle binding response [6] 164% | inhibition [7] 12.8% | superoxide response (% of plate) [8] 103% | aptamer binding inhibition [9] 1% | inhibition [10] 0.54% | response [11] 1.25% | binding (% of control) [12] 96.5% | inhibition [14] 9% | differentiation response [15] -13.1%
active: efflux inhibition (fraction of control) [13] 0.52

N/C(=N\OS(=O)(=O)c1ccc2ccccc2c1)c1cccnc1
61.4%: double positive events [6]
inactive: percent of DMSO control GFP [1] 103% | GFP response vs DMSO [2] 104% | percent response of DMSO control [3] 95.9% | GFP response vs DMSO [4] 99.4% | GFP response, % of DMSO [5] 97.5% | vesicle binding response [6] 133% | inhibition [7] 2.56% | superoxide response (% of plate) [8] 96.2% | aptamer binding inhibition [9] 2% | inhibition [10] 45.4% | response [11] -4.42% | binding (% of control) [12] 108% | efflux inhibition (fraction of control) [13] 0.29 | inhibition [14] 6% | differentiation response [15] -13.1%

C=CCc1ccccc1OCC(O)CNC(C)C (stereo not given)
inactive: percent of DMSO control GFP [1] 103% | GFP response vs DMSO [2] 107% | percent response of DMSO control [3] 104% | GFP response vs DMSO [4] 108% | GFP response, % of DMSO [5] 118% | vesicle binding response [6] 209% | inhibition [7] -11.3% | superoxide response (% of plate) [8] 96.7% | aptamer binding inhibition [9] -32% | inhibition [10] -4.94% | response [11] 0.57% | binding (% of control) [12] 107% | efflux inhibition (fraction of control) [13] 0.12 | inhibition [14] -2% | differentiation response [15] -11.9%
61.2%: double positive events [6]

C[C@@H]1C[C@H]2[C@@H]3CCC4=CC(=O)C=C[C@]4(C)[C@@]3(F)[C@@H](O)C[C@]2(C)[C@@]1(O)C(=O)COP(=O)(O)O
inactive: percent of DMSO control GFP [1] 104% | GFP response vs DMSO [2] 98.9% | percent response of DMSO control [3] 101% | GFP response vs DMSO [4] 83.3% | GFP response, % of DMSO [5] 93% | vesicle binding response [6] 126% | inhibition [7] 20.3% | superoxide response (% of plate) [8] 106% | aptamer binding inhibition [9] 2% | inhibition [10] -3.37% | response [11] 4.69% | binding (% of control) [12] 96.9% | efflux inhibition (fraction of control) [13] -0.09 | inhibition [14] 10% | differentiation response [15] -13.1%
53.3%: double positive events [6]

CC(C)(C)c1csc(N/N=C/c2cccnc2)n1
inactive: percent of DMSO control GFP [1] 99% | GFP response vs DMSO [2] 106% | percent response of DMSO control [3] 95.9% | GFP response vs DMSO [4] 107% | GFP response, % of DMSO [5] 87.4% | vesicle binding response [6] 163% | inhibition [7] 17.5% | superoxide response (% of plate) [8] 96% | aptamer binding inhibition [9] 5% | inhibition [10] 5.38% | response [11] 1.92% | binding (% of control) [12] 99.3% | efflux inhibition (fraction of control) [13] -0.12 | inhibition [14] 7% | differentiation response [15] 4.64%
53.8%: double positive events [6]

O=C1N=c2ccccc2=C1c1[nH]c(=S)[nH]c1O
inactive: percent of DMSO control GFP [1] 98.8% | GFP response vs DMSO [2] 96.9% | percent response of DMSO control [3] 106% | GFP response vs DMSO [4] 81.3% | GFP response, % of DMSO [5] 99.6% | vesicle binding response [6] 181% | inhibition [7] 2.56% | superoxide response (% of plate) [8] 98.7% | aptamer binding inhibition [9] -2% | inhibition [10] 2.65% | response [11] 3.63% | binding (% of control) [12] 98% | efflux inhibition (fraction of control) [13] -0.12 | inhibition [14] 8% | differentiation response [15] -19.6%
56.8%: double positive events [6]

COc1ccccc1C1C(C#N)=C(N)Oc2c1oc(CO)cc2=O (stereo not given)
inactive: percent of DMSO control GFP [1] 102% | GFP response vs DMSO [2] 96.9% | percent response of DMSO control [3] 111% | GFP response vs DMSO [4] 103% | GFP response, % of DMSO [5] 107% | vesicle binding response [6] 174% | inhibition [7] -11.4% | superoxide response (% of plate) [8] 103% | aptamer binding inhibition [9] 2% | inhibition [10] -6.41% | response [11] 2.3% | binding (% of control) [12] 95.9% | efflux inhibition (fraction of control) [13] 0.03 | inhibition [14] 9% | differentiation response [15] -11.5%
52%: double positive events [6]

CNCCC=C1c2ccccc2CCc2ccccc21
49.9%: double positive events [6]
inactive: percent of DMSO control GFP [1] 100% | GFP response vs DMSO [2] 98.9% | percent response of DMSO control [3] 110% | GFP response vs DMSO [4] 97.4% | GFP response, % of DMSO [5] 102% | vesicle binding response [6] 151% | inhibition [7] 21.2% | superoxide response (% of plate) [8] 110% | aptamer binding inhibition [9] 0% | inhibition [10] -0.2% | response [11] 4.21% | binding (% of control) [12] 100% | efflux inhibition (fraction of control) [13] -0.12 | inhibition [14] 11% | differentiation response [15] -13.1%
